In PMC7862700, “An all-to-all approach to the identification of sequence-specific readers for epigenetic DNA modifications on cytosine”:

Key:
Assay in all cases: DAPPL (digital affinity profiling via proximity ligation, sequencing); 10 mM Tris-HCl pH 7.5, 50 mM NaCl, 1 mM DTT, 4% glycerol, room temperature, 30 min; GST-TFs on glutathione beads, 16-mer random dsDNA library, 0.1% formaldehyde crosslink after washing; high values mean tight binding
Conditions in all cases: protein: recombinant; tags: N-terminal GST; dsDNA, one strand shown
ELK1 = target: T1, ELK1 (Homo sapiens, UniProt P19419 1-428)
T1 sequence: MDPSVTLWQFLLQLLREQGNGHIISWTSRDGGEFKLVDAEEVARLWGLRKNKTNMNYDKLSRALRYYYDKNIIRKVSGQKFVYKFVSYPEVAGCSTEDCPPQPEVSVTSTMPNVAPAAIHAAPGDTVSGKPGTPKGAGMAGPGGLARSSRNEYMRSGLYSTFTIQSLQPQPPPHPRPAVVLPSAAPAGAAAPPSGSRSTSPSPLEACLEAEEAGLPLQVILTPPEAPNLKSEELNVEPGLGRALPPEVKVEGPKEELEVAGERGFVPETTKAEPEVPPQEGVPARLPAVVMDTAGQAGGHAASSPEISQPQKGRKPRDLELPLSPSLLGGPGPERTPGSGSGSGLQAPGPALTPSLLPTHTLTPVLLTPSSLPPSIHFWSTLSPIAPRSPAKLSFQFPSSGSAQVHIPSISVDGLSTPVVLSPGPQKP
How it was run: (§1)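 Human transcription factors were made in yeast as GST fusions, captured on glutathione beads and barcoded with DNA. With a tag-only sample included, the pool was incubated with 200 nmole of a random double-stranded 16-mer DNA library in Tris/NaCl/DTT/glycerol buffer at room temperature for 30 min, then crosslinked with 0.1% formaldehyde after washing, ligated by proximity, amplified and sequenced. For binding signal, each hexamer's read frequency for a factor is divided by its frequency for the tag-only sample.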

ERG = target: T2, ERG (Homo sapiens, UniProt P11308 1-479)
T2 sequence: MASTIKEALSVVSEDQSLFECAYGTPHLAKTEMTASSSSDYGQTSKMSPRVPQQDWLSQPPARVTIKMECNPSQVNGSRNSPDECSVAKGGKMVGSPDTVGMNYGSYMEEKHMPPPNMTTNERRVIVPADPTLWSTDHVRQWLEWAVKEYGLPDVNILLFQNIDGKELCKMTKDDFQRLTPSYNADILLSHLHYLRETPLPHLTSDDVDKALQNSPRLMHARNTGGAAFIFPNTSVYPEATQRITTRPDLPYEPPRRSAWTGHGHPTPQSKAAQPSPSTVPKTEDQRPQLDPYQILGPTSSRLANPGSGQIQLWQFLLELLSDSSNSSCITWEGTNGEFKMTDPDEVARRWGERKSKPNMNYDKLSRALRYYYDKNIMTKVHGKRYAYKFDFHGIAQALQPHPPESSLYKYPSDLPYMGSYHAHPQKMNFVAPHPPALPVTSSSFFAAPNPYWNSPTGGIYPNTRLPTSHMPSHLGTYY
How it was run: as §1

ELK4 = target: T3, ELK4 (Homo sapiens, UniProt P28324-2 1-405)
T3 sequence: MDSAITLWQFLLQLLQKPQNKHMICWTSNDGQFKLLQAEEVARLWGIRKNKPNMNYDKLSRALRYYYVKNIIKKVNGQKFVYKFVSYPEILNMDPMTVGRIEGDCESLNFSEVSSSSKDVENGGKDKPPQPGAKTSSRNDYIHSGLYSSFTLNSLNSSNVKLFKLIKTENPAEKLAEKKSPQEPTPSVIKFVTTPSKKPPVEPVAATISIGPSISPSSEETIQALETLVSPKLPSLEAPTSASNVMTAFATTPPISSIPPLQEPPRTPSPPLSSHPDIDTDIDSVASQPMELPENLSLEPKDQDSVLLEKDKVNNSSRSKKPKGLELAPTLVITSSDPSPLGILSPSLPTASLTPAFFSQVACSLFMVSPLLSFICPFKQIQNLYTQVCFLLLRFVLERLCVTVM
How it was run: as §1

ELF3 = target: T4, ELF3 (Homo sapiens, UniProt P78545 1-371)
T4 sequence: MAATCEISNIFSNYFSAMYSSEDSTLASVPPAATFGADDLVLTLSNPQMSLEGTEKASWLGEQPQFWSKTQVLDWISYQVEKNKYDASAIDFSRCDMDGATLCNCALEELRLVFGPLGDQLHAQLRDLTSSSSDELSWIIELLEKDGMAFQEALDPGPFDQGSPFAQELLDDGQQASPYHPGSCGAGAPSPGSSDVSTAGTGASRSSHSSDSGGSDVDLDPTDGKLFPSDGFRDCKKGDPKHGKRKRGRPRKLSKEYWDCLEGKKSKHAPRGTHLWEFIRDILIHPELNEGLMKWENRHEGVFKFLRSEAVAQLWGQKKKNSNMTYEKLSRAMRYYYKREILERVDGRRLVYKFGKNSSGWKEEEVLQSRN
How it was run: as §1

CRX = CRX (Homo sapiens, UniProt O43186 1-299)
Chain of CRX (O43186 whole entry): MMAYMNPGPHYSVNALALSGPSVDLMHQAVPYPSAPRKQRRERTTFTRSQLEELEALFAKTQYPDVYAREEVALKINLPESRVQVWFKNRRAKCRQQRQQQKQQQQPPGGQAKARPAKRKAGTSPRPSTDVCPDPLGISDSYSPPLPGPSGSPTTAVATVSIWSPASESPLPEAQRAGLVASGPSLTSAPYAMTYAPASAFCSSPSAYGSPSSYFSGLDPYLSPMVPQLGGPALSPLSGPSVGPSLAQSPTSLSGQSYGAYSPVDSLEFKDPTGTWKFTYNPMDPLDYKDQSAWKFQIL
How it was run: as §1

ETV1 = ETV1 (Homo sapiens, UniProt P50549 1-477)
Chain of ETV1 (P50549 whole entry): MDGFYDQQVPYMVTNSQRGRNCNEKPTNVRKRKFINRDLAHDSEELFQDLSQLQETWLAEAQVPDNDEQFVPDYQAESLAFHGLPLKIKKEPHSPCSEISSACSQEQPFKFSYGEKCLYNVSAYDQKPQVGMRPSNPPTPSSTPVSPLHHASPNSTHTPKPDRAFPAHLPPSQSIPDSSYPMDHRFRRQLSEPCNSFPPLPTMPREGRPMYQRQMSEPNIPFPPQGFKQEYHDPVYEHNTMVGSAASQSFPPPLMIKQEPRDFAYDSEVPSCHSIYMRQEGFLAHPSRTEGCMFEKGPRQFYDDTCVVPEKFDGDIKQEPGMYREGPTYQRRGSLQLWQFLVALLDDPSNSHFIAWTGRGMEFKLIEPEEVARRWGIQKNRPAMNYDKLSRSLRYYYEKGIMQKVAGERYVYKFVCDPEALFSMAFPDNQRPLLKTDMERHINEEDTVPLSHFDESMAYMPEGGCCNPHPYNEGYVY
How it was run: as §1

ERF = target: T5, ERF (Homo sapiens, UniProt P50548 1-548)
T5 sequence: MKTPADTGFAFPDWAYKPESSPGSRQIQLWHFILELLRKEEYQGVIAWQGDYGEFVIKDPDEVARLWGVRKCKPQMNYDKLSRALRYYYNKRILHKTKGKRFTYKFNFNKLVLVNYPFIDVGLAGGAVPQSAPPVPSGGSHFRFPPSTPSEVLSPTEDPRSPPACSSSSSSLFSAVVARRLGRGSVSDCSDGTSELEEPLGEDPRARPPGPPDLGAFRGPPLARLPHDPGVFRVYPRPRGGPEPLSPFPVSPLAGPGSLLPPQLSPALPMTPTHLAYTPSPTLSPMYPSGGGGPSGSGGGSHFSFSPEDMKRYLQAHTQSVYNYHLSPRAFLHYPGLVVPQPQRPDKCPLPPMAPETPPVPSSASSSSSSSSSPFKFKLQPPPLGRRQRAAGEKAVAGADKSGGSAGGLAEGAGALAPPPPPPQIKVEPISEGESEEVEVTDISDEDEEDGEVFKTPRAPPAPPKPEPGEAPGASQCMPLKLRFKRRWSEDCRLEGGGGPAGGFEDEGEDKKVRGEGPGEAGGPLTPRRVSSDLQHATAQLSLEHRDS
How it was run: as §1

SPDEF = target: T6, SPDEF (Homo sapiens, UniProt O95238 1-335)
T6 sequence: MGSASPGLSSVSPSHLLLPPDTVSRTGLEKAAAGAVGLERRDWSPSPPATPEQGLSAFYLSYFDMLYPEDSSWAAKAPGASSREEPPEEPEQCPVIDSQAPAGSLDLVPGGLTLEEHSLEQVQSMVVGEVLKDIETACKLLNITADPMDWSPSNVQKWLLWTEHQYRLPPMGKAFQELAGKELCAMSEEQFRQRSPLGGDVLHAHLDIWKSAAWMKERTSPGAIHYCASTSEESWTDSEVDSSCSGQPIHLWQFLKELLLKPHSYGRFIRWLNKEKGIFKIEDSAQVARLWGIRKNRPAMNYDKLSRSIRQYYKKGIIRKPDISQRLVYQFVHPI
How it was run: as §1

ETV3 = target: T7, ETV3 (Homo sapiens, UniProt P41162-2 1-143)
T7 sequence: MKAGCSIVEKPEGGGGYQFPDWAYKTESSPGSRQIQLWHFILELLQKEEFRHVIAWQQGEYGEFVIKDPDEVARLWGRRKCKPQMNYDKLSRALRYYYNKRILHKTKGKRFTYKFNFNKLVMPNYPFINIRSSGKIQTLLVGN
How it was run: as §1

FEV = target: T8, FEV (Homo sapiens, UniProt Q99581 1-238)
T8 sequence: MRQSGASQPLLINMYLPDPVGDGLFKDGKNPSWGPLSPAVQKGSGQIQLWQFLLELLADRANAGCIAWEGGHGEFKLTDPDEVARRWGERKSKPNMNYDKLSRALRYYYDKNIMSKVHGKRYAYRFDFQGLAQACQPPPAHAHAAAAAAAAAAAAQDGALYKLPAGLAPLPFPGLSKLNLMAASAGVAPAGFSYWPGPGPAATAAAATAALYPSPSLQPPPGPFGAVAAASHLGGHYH
How it was run: as §1

ELF4 = ELF4 (Homo sapiens, UniProt Q99607 1-663)
Chain of ELF4 (Q99607 whole entry): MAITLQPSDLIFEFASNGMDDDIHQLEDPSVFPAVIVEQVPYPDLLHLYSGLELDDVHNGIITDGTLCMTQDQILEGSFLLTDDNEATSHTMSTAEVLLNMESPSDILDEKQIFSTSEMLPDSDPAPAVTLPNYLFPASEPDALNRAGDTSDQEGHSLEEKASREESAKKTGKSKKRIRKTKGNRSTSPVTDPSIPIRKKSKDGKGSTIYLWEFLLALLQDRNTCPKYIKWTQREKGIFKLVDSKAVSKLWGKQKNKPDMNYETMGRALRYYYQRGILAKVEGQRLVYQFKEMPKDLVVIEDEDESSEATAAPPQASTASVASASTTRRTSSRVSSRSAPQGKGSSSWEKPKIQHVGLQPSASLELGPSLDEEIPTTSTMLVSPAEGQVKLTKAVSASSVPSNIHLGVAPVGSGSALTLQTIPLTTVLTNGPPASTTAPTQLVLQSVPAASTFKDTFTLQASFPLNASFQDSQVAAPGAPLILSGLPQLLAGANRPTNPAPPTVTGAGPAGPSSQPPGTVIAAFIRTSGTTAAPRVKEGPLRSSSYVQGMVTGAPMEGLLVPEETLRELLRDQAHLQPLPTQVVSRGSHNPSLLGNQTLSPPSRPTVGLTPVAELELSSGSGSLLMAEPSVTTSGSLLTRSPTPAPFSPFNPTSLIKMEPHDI
How it was run: as §1

GABPA = target: T9, GABPA (Homo sapiens, UniProt Q06546 1-454)
T9 sequence: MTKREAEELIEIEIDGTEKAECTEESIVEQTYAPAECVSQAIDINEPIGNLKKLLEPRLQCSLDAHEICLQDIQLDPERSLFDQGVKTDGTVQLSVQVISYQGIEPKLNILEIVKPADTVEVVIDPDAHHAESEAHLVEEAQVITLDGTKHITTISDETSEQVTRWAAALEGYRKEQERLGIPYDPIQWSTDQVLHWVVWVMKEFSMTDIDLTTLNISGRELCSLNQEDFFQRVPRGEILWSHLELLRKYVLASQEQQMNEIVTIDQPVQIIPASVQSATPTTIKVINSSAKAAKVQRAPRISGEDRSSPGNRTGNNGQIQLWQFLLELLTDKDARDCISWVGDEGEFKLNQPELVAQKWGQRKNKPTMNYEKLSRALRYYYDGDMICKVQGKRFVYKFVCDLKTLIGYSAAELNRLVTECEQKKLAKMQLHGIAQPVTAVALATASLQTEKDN
How it was run: as §1

ELF1 = ELF1 (Homo sapiens, UniProt P32519 1-619)
Chain of ELF1 (P32519 whole entry): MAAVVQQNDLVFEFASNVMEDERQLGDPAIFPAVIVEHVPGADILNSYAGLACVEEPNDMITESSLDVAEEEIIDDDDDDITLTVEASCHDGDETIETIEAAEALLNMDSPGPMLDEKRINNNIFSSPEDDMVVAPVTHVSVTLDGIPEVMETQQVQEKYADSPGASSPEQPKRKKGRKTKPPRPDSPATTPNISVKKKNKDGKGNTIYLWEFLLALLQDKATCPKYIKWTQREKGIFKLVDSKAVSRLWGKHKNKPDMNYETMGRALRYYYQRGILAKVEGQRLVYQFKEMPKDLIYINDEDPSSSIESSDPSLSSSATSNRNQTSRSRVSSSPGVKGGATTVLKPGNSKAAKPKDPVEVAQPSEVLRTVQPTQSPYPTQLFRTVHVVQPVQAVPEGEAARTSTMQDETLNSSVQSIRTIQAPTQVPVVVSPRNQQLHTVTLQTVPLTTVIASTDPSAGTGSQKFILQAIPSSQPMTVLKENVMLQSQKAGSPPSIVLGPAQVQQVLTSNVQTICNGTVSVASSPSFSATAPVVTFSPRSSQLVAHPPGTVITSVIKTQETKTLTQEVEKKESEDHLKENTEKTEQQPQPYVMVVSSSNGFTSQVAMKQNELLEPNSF
How it was run: as §1

ELK3 = target: T10, ELK3 (Homo sapiens, UniProt P41970 1-407)
T10 sequence: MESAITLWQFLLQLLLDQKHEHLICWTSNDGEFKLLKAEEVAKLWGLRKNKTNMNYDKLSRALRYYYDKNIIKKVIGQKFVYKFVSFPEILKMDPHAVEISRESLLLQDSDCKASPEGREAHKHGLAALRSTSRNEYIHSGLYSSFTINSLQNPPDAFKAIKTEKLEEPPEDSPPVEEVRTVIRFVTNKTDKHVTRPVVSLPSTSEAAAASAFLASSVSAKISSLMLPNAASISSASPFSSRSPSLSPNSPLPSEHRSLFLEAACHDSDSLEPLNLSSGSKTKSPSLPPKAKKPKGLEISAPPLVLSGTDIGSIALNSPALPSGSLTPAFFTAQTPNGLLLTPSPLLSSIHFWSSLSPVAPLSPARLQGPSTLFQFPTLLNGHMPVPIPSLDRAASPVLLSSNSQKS
How it was run: as §1

ETS2 = target: T11, ETS2 (Homo sapiens, UniProt P15036 1-469)
T11 sequence: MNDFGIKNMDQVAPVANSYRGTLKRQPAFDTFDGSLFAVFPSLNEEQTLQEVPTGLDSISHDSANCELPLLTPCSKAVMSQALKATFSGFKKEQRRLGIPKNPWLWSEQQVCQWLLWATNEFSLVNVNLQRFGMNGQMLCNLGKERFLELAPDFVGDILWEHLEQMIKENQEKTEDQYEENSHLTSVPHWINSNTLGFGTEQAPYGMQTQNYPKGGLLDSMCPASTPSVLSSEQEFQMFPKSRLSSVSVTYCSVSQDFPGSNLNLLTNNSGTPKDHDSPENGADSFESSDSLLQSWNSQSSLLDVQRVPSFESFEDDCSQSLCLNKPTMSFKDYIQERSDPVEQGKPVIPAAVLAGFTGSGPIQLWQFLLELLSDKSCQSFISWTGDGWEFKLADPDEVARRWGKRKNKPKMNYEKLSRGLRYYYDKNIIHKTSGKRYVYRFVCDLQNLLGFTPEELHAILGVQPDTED
How it was run: as §1

Which results are given for TTGAAG?
binding signal (ELK1): 1.06 fold enrichment (6-mer frequency, TF over GST control); binding signal (ERG): 1.02 fold enrichment (6-mer frequency, TF over GST control); binding signal (ELK4): 1.09 fold enrichment (6-mer frequency, TF over GST control); binding signal (ELF3): 1.07 fold enrichment (6-mer frequency, TF over GST control); binding signal (CRX): 1.03 fold enrichment (6-mer frequency, TF over GST control); binding signal (ETV1): 1.01 fold enrichment (6-mer frequency, TF over GST control); binding signal (ERF): 1.01 fold enrichment (6-mer frequency, TF over GST control); binding signal (SPDEF): 1.03 fold enrichment (6-mer frequency, TF over GST control); binding signal (ETV3): 1.02 fold enrichment (6-mer frequency, TF over GST control)

Which results are given for GCCACC?
binding signal (FEV): 1.01 fold enrichment (6-mer frequency, TF over GST control); binding signal (ELF4): 1 fold enrichment (6-mer frequency, TF over GST control); binding signal (ELK4): 1.03 fold enrichment (6-mer frequency, TF over GST control)

CAATGA was tested. Which binding signal (ELK1) did it give?
Its binding signal is 1.04 fold enrichment (6-mer frequency, TF over GST control).

What about the binding signal (GABPA) of the same sequence?
Its binding signal is 1.05 fold enrichment (6-mer frequency, TF over GST control).

And the binding signal (ERG)?
Its binding signal is 1.03 fold enrichment (6-mer frequency, TF over GST control).

What about the binding signal (ELF1) of the same sequence?
Its binding signal is 1.06 fold enrichment (6-mer frequency, TF over GST control).

What about the binding signal (ELK3) of the same sequence?
The binding signal was 1.04 fold enrichment (6-mer frequency, TF over GST control).

And the binding signal (ELF4)?
The binding signal was 1.01 fold enrichment (6-mer frequency, TF over GST control).

What about the binding signal (ELK4) of the same sequence?
Its binding signal is 1.12 fold enrichment (6-mer frequency, TF over GST control).

What about the binding signal (ELF3) of the same sequence?
The binding signal was 1.15 fold enrichment (6-mer frequency, TF over GST control).

And the binding signal (ETV1)?
The binding signal was 1.01 fold enrichment (6-mer frequency, TF over GST control).

And the binding signal (ERF)?
Its binding signal is 1.06 fold enrichment (6-mer frequency, TF over GST control).

And the binding signal (ETS2)?
The binding signal was 1.03 fold enrichment (6-mer frequency, TF over GST control).
